Results from PubChem BioAssay AID1159580 (chemical genetic matrix, 2015).
The whole screen tested about 5,500 compounds, of which about 2,000 (36%) were called active. Not shown: some 18% with an inconclusive outcome. Rule as the data show it: active = normalized growth mostly below about 0.91 (no sharp cut-off); inconclusive = no clear call, values can overlap the other calls; inactive = mostly above about 0.92. This is one part of the list.

Experiment: chemical genetic growth profiling, strain panel (AID 1159580);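 also: tested at 20 µM; growth read once vehicle control cultures reached saturation at 30 °C; 1 = growth at the plate median or of vehicle wells; lower values mean less growth of the strain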
Conditions: S. cerevisiae deletion strains, growth OD

Measured: normalized growth

CCCc1nc(C)c2c(=O)[nH]c(-c3cc(S(=O)(=O)N4CCN(CC)CC4)ccc3OCC)nn12
inactive: locus YAL021C, strain ccr4, stronger effect = lower value 0.961 | locus YAL026C, strain drs2, stronger effect = lower value 0.944 | locus YAL030W, strain snc1, stronger effect = lower value 0.947 | locus YBL061C, strain skt5, stronger effect = lower value 0.979 | locus YBR009C, strain hhf1, stronger effect = lower value 0.975 | locus YBR023C, strain chs3, stronger effect = lower value 0.974 | locus YBR171W, strain sec66, stronger effect = lower value 0.967 | locus YBR231C, strain swc5, stronger effect = lower value 0.97 | locus YBR279W, strain paf1, stronger effect = lower value 0.981 | locus YCL011C, strain gbp2, stronger effect = lower value 0.974 | locus YCL016C, strain dcc1, stronger effect = lower value 0.974 | locus YCL061C, strain MRC1, stronger effect = lower value 0.952 | locus YCL069W, strain vba3, stronger effect = lower value 0.988 | locus YCR088W, strain abp1, stronger effect = lower value 0.98 | locus YDL005C, strain med2, stronger effect = lower value 0.98 | locus YDL040C, strain nat1, stronger effect = lower value 0.985 | locus YDR001C, strain nth1, stronger effect = lower value 0.964 | locus YDR069C, strain doa4, stronger effect = lower value 0.951 | locus YDR137W, strain rgp1, stronger effect = lower value 0.915 | locus YDR159W, strain sac3, stronger effect = lower value 0.93 | locus YDR195W, strain ref2 0.938 | locus YDR297W, strain sur2, stronger effect = lower value 0.984 | locus YDR334W, strain swr1, stronger effect = lower value 0.913 | locus YDR335W, strain msn5, stronger effect = lower value 0.97 | locus YDR392W, strain spt3, stronger effect = lower value 0.964 | locus YEL003W, strain gim4, stronger effect = lower value 0.969 | locus YEL037C, strain rad23, stronger effect = lower value 0.985 | locus YEL061C, strain CIN8 (second series), stronger effect = lower value 0.973 | locus YER015W, strain faa2, stronger effect = lower value 0.983 | locus YER016W, strain bim1, stronger effect = lower value 0.973 | locus YER111C, strain swi4, stronger effect = lower value 0.972 | locus YER155C, strain BEM2 (second series), stronger effect = lower value 0.945 | locus YFR010W, strain ubp6, stronger effect = lower value 0.943 | locus YGL167C, strain pmr1, stronger effect = lower value 0.957 | locus YGL173C, strain kem1, stronger effect = lower value 0.949 | locus YGL227W, strain vid30, stronger effect = lower value 0.965 | locus YGL240W, strain doc1, stronger effect = lower value 0.921 | locus YGL253W, strain hxk2, stronger effect = lower value 0.971 | locus YHR013C, strain ard1, stronger effect = lower value 0.931 | locus YHR027C, strain rpn1, stronger effect = lower value 0.942 | locus YHR030C, strain SLT2, stronger effect = lower value 1.08 | locus YHR079C, strain IRE1, stronger effect = lower value 1.07 | locus YHR142W, strain chs7, stronger effect = lower value 0.971 | locus YJL092W, strain hpr5, stronger effect = lower value 0.96 | locus YJL095W, strain BCK1 (second series), stronger effect = lower value 0.974 | locus YJL095W, strain BCK1, stronger effect = lower value 1.01 | locus YJL115W, strain asf1, stronger effect = lower value 0.943 | locus YJL129C, strain trk1, stronger effect = lower value 0.969 | locus YJL154C, strain vps35, stronger effect = lower value 0.97 | locus YJL164C, strain tpk1, stronger effect = lower value 0.948 | locus YJL166W, strain qcr8, stronger effect = lower value 0.969 | locus YJL187C, strain SWE1, stronger effect = lower value 0.972 | locus YJR066W, strain TOR1, stronger effect = lower value 0.979 | locus YKL160W, strain elf1, stronger effect = lower value 0.987 | locus YKR026C, strain gcn3, stronger effect = lower value 0.973 | locus YKR091W, strain srl3, stronger effect = lower value 0.977 | locus YLL001W, strain dnm1, stronger effect = lower value 0.973 | locus YLL026W, stronger effect = lower value 0.947 | locus YLL041C, strain sdh2, stronger effect = lower value 0.96 | locus YLR027C, strain aat2, stronger effect = lower value 0.953 | locus YLR113W, strain HOG1, stronger effect = lower value 0.997 | locus YLR221C, strain rsa3, stronger effect = lower value 0.978 | locus YLR258W, strain gsy2, stronger effect = lower value 0.983 | locus YLR262C, strain YPT6 (second series), stronger effect = lower value 0.979 | locus YLR320W, strain mms22, stronger effect = lower value 0.964 | locus YLR342W, strain FKS1, stronger effect = lower value 0.98 | locus YLR357W, strain rsc2, stronger effect = lower value 0.937 | locus YLR370C, strain arc18, stronger effect = lower value 0.966 | locus YLR384C, strain iki3, stronger effect = lower value 0.95 | locus YML120C, strain ndi1, stronger effect = lower value 0.981 | locus YMR058W, strain fet3, stronger effect = lower value 0.954 | locus YMR125W, strain sto1, stronger effect = lower value 0.969 | locus YMR129W, stronger effect = lower value 0.981 | locus YMR205C, strain PFK2, stronger effect = lower value 0.944 | locus YMR231W, strain pep5, stronger effect = lower value 0.978 | locus YNL071W, strain lat1, stronger effect = lower value 0.988 | locus YNL183C, strain NPR1, stronger effect = lower value 0.967 | locus YNL209W, strain ssb2, stronger effect = lower value 0.978 | locus YNL248C, strain rpa49, stronger effect = lower value 0.966 | locus YNL322C, strain KRE1 (second series), stronger effect = lower value 0.956 | locus YNR049C, strain mso1, stronger effect = lower value 0.967 | locus YOR001W, strain rrp6, stronger effect = lower value 0.956 | locus YOR070C, strain gyp1, stronger effect = lower value 0.983 | locus YOR080W, strain dia2, stronger effect = lower value 0.967 | locus YOR083W, strain WHI5, stronger effect = lower value 0.946 | locus YOR106W, strain vam3, stronger effect = lower value 0.955 | locus YOR231W, strain MKK1, stronger effect = lower value 1.05 | locus YOR265W, strain rbl2, stronger effect = lower value 0.98 | locus YOR270C, strain vph1, stronger effect = lower value 0.992 | locus YOR290C, strain snf2, stronger effect = lower value 0.938 | locus YPL051W, strain arl3, stronger effect = lower value 0.975 | locus YPL078C, strain atp4, stronger effect = lower value 0.97 | locus YPL106C, strain sse1, stronger effect = lower value 0.868 | locus YPL240C, strain hsp82, stronger effect = lower value 0.973 | locus YPL256C, strain CLN2, stronger effect = lower value 1.09
